According to PubChem BioAssay (NCATS):
Records with an inconclusive call do not appear. A number with no mark means an inactive call. The source made the active and inactive calls.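 The calls were made as follows: active = compounds whose dose-response curve shows a full or clear partial loss of cell viability, called from curve shape rather than a numeric limit; inconclusive = weak partial curves or an effect only at the top dose; inactive = no dose-dependent loss of viability.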

test: Cell Viability - Hek293 (AID 427); conditions: qHTS;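 also: cells exposed to compound for 40 hours at 37 °C before reading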
Excerpt: NIH Chemical Genomics Center [NCGC]
NIH Molecular Libraries Screening Centers Network [MLSCN]
National Institutes of Environmental Health Sciences [NIEHS]
National Toxicology Program [NTP]
We have developed a 1536-well cell-based assay for quantitative high throughput screening (qHTS) against a number of cell lines to determine in vitro cytotoxicity of small molecules. This particular assay uses the Hek 293 cell line which is derived from human embryonic kidney cells (transformed with adenovirus).
NCGC Assay Protocol Summary:
The CellTiter-Glo luminescent cell viability assay (Promega) is a homogeneous method to measure the number of viable cells in culture. The end point readout of this assay is based on quantitation of intracellular ATP, an indicator of metabolic activity, using the luciferase reaction. Luciferase catalyzes the oxidation of beetle Luciferin to oxyluciferin and light in the presence of ATP. The luminescent signal is proportional to amount of ATP present.
Using the CellTiter-Glo luminescent cell viability assay, the amount of cellular ATP was measured in the Hek293 cell line with complete culture medium following compound treatment for 40 hours. The assay was performed in opaque white Kalypsys 1536-well plates. In the screen, tamoxifen and doxorubicin were used as positive controls. Library compounds were measured for their ability to cause acute toxicity in the cell line, as reflected by a decrease in intracellular ATP levels, in a concentration-dependent manner. Data were normalized to the controls for basal activity (DMSO only) and 100% inhibition (100 uM tamoxifen). AC50 values were determined from concentration-response data modeled with the standard Hill equation.
qHTS protocol fo CellTiter Glo Hek 293 cellular assay
[Step] [Parameter] [Value] [Description]
2. Time; 5 hr; 37 °C incubation
4. Controls; 23 nL; Tamoxifen 0.34 uM to 100 uM & Doxorubicin 0.02 nM to 100 uM
5. Time; 40 hr; 37 °C incubation
6. Reagent; 5 uL; CellTiter Glo reagent
7. Time; 20 min; Room Temperature
8. Detection; Luminescence; Viewlux plate reader
Keywords: cell viability, cytotoxicity, Hek293 cell line, luminescence, NTPHTS, NTPHTS_NCGC, NIEHS, EPA, DSSTox, MLSMR, MLSCN, NIH Roadmap, qHTS, NCGC
Potency is read from the fitted curve at half-maximal effect.

SMILES	Potency
c1ccc2c(c1)ccc1cc3c(ccc4ccccc43)cc12	> 92 µM
Nc1ccc2cc3ccccc3cc2c1	> 92 µM
c1cc(OCC2CO2)cc(OCC2CO2)c1 (stereo not given)	32.9 µM (active)
O=C(/C=C/c1ccc(O)c(O)c1)OC1C[C@](O)(C(=O)O)C[C@@H](O)[C@H]1O (stereo not given in full)	> 92 µM
C=CC(=O)OCC(CO)(COC(=O)C=C)COC(=O)C=C	8.68 µM (active)
CNc1ccc(O)cc1	40.8 µM (active)
Cc1cc(O)c(C(C)(C)C)cc1Sc1cc(C(C)(C)C)c(O)cc1C	33.7 µM (active)
O=Cc1ccc(Cl)c(Cl)c1	> 92 µM
C=CC(=O)OCCOCCOC(=O)C=C	27 µM (active)
CCCCCCCC[N+](CCCCCCCC)(CCCCCCCC)CCCCCCCC	7.17 µM (active)
O=[N+]([O-])c1cc([N+](=O)[O-])c2ccc(S(=O)(=O)O)cc2c1O	> 92 µM
CN(C)c1ccc(C2(c3ccc(N(C)C)cc3)OC(=O)c3cc(N(C)C)ccc32)cc1	> 92 µM
ClC1=C(Cl)C(Cl)(Cl)C(Cl)=C1Cl	> 92 µM
c1ccc2c(c1)-c1cccc3c1c-2cc1ccccc13	> 92 µM
O=C1OC2(c3cc(Br)c(O)c(Br)c3Oc3c2cc(Br)c(O)c3Br)c2c(Cl)c(Cl)c(Cl)c(Cl)c21	> 92 µM
O=C=Nc1ccc(Cc2ccc(N=C=O)cc2)cc1	> 92 µM
C=C(C)c1ccccc1	> 92 µM
Oc1ccc2cc(SSc3ccc4cc(O)ccc4c3)ccc2c1	46.2 µM (active)
O=C(OCC(COC(=O)c1ccccc1)(COC(=O)c1ccccc1)COC(=O)c1ccccc1)c1ccccc1	> 92 µM
CN1[C@H]2CC(OC(=O)[C@H](CO)c3ccccc3)C[C@H]1[C@H]1O[C@H]12 (stereo not given in full)	> 92 µM
Cc1cccc(O)c1C	> 92 µM
CC(=O)Nc1ccc(C(=O)CCl)cc1	37.9 µM (active)
CCC(C)Nc1ccc(NC(C)CC)cc1 (stereo not given)	19.3 µM (active)
CCCCCC/C(C=O)=C\c1ccccc1	> 92 µM
Cc1cc(Nc2ccc(O)cc2)ccc1N	52.8 µM (active)
